Measured values reported in PubChem BioAssay (NCI).
About 83,000 compounds went through this panel and 20% of them were active in at least one assay; those are over-represented in the sample as a whole.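 Method: cells in 96-well plates; compound added at one concentration; 48 h incubation; percent growth measured; values under 10 scored active.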 Values without a mark were called inactive. Active and inactive are the calls of the source.

What follows are molecules tested on DU-145 prostate (assay: NCI-60 one-dose screen, 48 h (100 = growth as untreated, 0 = no growth, -100 = all killed)). Conditions: 10 µM unless noted.

First: COc1ccc(C(=O)N2NC(=O)/C(=C/c3ccc(Br)cc3)N=C2c2ccccc2)cc1
Second: COc1ccc(Nc2ncccc2C(=O)NCc2cn(Cc3cccc(Oc4ccccc4)c3)nn2)cc1
The growth of the first is higher: 102% for the first, 46.1% for the second.

First: N#Cc1c(-c2ccccc2)cc(-c2ccccc2)n(CC(=O)NO)c1=O
Second: N/C(=N\S(=O)(=O)c1ccccc1)Nc1nc2ccccc2s1
The growth of the first is lower: 61% for the first, 111% for the second.

First: O=S(=O)(NCCCNc1nccc(-n2ccc3cccnc32)n1)c1cccc(C(F)(F)F)c1
Second: O=C(NCCNc1nccc(-n2ccc3cccnc32)n1)c1ccc(C(F)(F)F)cc1
The growth of the first is lower: 101% for the first, 111% for the second.

First: FC(F)(F)c1cccc(-c2cn3c(ccc4ccccc43)n2)c1
Second: Fc1ccc(-c2nc(-c3nc4ncccc4[nH]3)cc3c2[nH]c2ccccc23)cc1F
The growth of the first is higher: 106% for the first, 49% for the second.

Compared with COc1ccc(CN2CCc3c(Sc4ccccc4)nc(N)nc3C2=O)c(OC)c1, COc1cc(-c2nc(-c3nc4ccc(Cl)cc4[nH]3)cc3c2[nH]c2ccccc23)cc(OC)c1OC is higher in growth: 77.4% for the first, 86.8% for the second.

Going from CCN(CC)CCC(CNc1ccnc2cc(Cl)ccc12)c1ccc(Cl)cc1 (stereo not drawn) to NC1=NC(SCc2ccccc2CCl)c2ncn(Cc3ccccc3CCl)c2N1 (stereo not drawn), the growth falls from 67.7% to 64%.

Compared with Cc1ccc(S(=O)(=O)C2=C3C(=C(c4ccccc4)c4ccccc43)CN(S(=O)(=O)c3ccc(C)cc3)C2)cc1, O=S(=O)(CC(O)(c1ccccc1)c1ccccc1)CC(O)(c1ccccc1)c1ccccc1 is higher in growth: 68.2% for the first, 74.6% for the second.

Going from COc1cc(/C=C/C(=O)N2CCN(C(=O)/C=C/c3cc(OC)c(OC)c(OC)c3)CC2)cc(OC)c1OC to COc1cc(/C(C#N)=C/c2ccc3c(c2OC)OCO3)cc2c1OCO2, the growth falls from 109% to 11.2%.

c1ccc(-c2nnc(-c3ccccn3)s2)nc1 and CCCCCCCCC(C)OC(=O)c1nn(C(C)=O)c2ccccc12 (stereo not drawn) are the same in growth: 110% for the first, 110% for the second.

Compared with C=C(C)[C@@H]1C[C@@H]2Cc3cc(Cl)ccc3N1O2, C=C(C)[C@@H]1C[C@@H]2Cc3ccc(Cl)c(C)c3N1O2 is lower in growth: 123% for the first, 97.3% for the second.

First: C=C[C@@H]1C[C@@H]2Cc3c(C)cc(C)cc3N1O2
Second: CC12CCC3C4(C)COC(c5ccco5)OC4CCC3(C)C1CC(C1=CCOC1=O)O2 (stereo not drawn)
The growth of the first is higher: 108% for the first, 107% for the second.

COc1ccc(Nc2ncccc2C(=O)NCc2cn(Cc3cccc(Oc4ccccc4)c3)nn2)c(OC)c1 was tested, and the growth was 4.02% (active).
In the case of COc1cc(NC(N)=NCCC(C)(C)Oc2ccc(C(F)(F)F)cc2)ncc1C#N, the growth is reported as -32.6% (active).
COc1ccc2c(c1)[nH]c(=O)c1c3cc(OC)ccc3cn21 was tested, and the growth was 0.89% (active).
For O=C1C(Cl)=C(Nc2ccccn2)C(=O)c2ccccc21, the growth was -10.9% (active).
For Cc1c(C(=O)/C=C/c2csc3ccccc23)[n+](=O)c2ccccc2n1[O-], the growth was -3.03% (active).
In the case of COc1cc(/C=N\NC(=O)CN2CCN(c3cc4c(cc3F)c(=O)c(C(=O)N/N=C/c3cc(OC)c(OC)c(OC)c3)cn4C3CC3)CC2)cc(OC)c1OC, the growth is reported as 8.55% (active).
With C=C1CCC2C3(C)COC(c4ccc(N(C)C)cc4)OC3CCC2(C)C1C/C=C1/C(=O)OCC1O (stereo not drawn) the growth was 7.35% (active).

Each molecule was assayed on K-562 leukemia in the same assay as above. Conditions: 10 µM unless noted.

Going from N#C/C(=C1C=C/C(=N/O)C(Cl)=C/1)c1ccc(Cl)cc1 to N/C(=N\S(=O)(=O)c1ccccc1)Nc1nc2ccccc2s1, the growth rises from 42.6% to 84.9%.

Going from c1coc(CNc2ccnc(Nc3ccc(OCCN4CCCCC4)cc3)n2)c1 to COc1ccc(Nc2ncccc2C(=O)NCc2cn(Cc3cccc(Oc4ccccc4)c3)nn2)cc1, the growth rises from 27.6% to 33.6%.

Compared with C=C1CCC2C(C)(CO)C(O)CCC2(C)C1C/C=C1/C(=O)OCC1O/C=C/c1ccccc1 (stereo not drawn), C=C1CCC2C3(C)COC(c4ccc(N(C)C)cc4)OC3CCC2(C)C1C/C=C1/C(=O)OCC1O (stereo not drawn) is higher in growth: 22.9% for the first, 44% for the second.

Compared with C=C(C)[C@@H]1CC[C@]2(C(=O)N3CCNCC3)CC[C@]3(C)[C@H](CC[C@@H]4[C@@]5(C)C/C(=C/c6ccncc6)C(=O)C(C)(C)[C@@H]5CC[C@]43C)[C@@H]12, CC12CCC3C4(C)COC(c5ccco5)OC4CCC3(C)C1CC(C1=CCOC1=O)O2 (stereo not drawn) is lower in growth: 97.3% for the first, 92.6% for the second.

First: CCOC(=O)C1C(=O)C=C(c2ccc(OC)cc2)CC1c1sc(N(C)Cc2ccccc2)nc1Cl (stereo not drawn)
Second: COc1ccc(CN2CCc3c(Sc4ccccc4)nc(N)nc3C2=O)c(OC)c1
The growth of the first is higher: 68.4% for the first, 48.3% for the second.

Going from COc1cc(/C=C/C(=O)/C=C/c2cc(OC)c3c(c2)OCO3)cc2c1OCO2 to COc1cc(/C(C#N)=C/c2ccc3c(c2OC)OCO3)cc2c1OCO2, the growth falls from 50.9% to 20.9%.

Compared with CN(CCCCCl)P(=O)(OCc1ccc([N+](=O)[O-])o1)C(F)(F)C[C@H](NC(=O)CNC(=O)c1ccc(N=[N+]=[N-])cc1)C(=O)NCCc1ccc(O)cc1 (stereo partly drawn), O=C(NCCNc1nccc(-n2ccc3cccnc32)n1)c1ccc(C(F)(F)F)cc1 is higher in growth: 40.4% for the first, 99.8% for the second.

First: COc1ccc(C(=O)N2NC(=O)/C(=C/c3ccc(Br)cc3)N=C2c2ccccc2)cc1
Second: COc1ccc(Nc2ncccc2C(=O)NCc2cn(Cc3cccc(Oc4ccccc4)c3)nn2)c(OC)c1
The growth of the first is higher: 81.8% for the first, 21.3% for the second.

First: O=S(=O)(NCCCNc1nccc(-n2ccc3cccnc32)n1)c1cccc(C(F)(F)F)c1
Second: FC(F)(F)c1cccc(-c2cn3c(ccc4ccccc43)n2)c1
The growth of the first is higher: 100% for the first, 86.5% for the second.

Going from COc1ccc2c(c1)[nH]c(=O)c1c3cc(OC)ccc3cn21 to COc1cc(-c2nc(-c3nc4ccc(Cl)cc4[nH]3)cc3c2[nH]c2ccccc23)cc(OC)c1OC, the growth rises from 25.6% to 54.1%.

Compared with Cc1ccc(S(=O)(=O)C2=C3C(=C(c4ccccc4)c4ccccc43)CN(S(=O)(=O)c3ccc(C)cc3)C2)cc1, O=S(=O)(CC(O)(c1ccccc1)c1ccccc1)CC(O)(c1ccccc1)c1ccccc1 is higher in growth: 18% for the first, 75.8% for the second.

First: O=C1C(Cl)=C(Nc2ccccn2)C(=O)c2ccccc21
Second: c1ccc(-c2nnc(-c3ccccn3)s2)nc1
The growth of the first is lower: 29.6% for the first, 93.9% for the second.

Compared with COc1cc(/C=C/C(=O)N2CCN(C(=O)/C=C/c3cc(OC)c(OC)c(OC)c3)CC2)cc(OC)c1OC, Cc1c(C(=O)/C=C/c2csc3ccccc23)[n+](=O)c2ccccc2n1[O-] is lower in growth: 98.7% for the first, 21.7% for the second.

First: C=C(C)[C@@H]1C[C@@H]2Cc3cc(Cl)ccc3N1O2
Second: C=C(C)[C@@H]1C[C@@H]2Cc3ccc(Cl)c(C)c3N1O2
The growth of the first is higher: 97.7% for the first, 91.3% for the second.

Going from NC1=NC(SCc2ccccc2CCl)c2ncn(Cc3ccccc3CCl)c2N1 (stereo not drawn) to Fc1ccc(-c2nc(-c3nc4ncccc4[nH]3)cc3c2[nH]c2ccccc23)cc1F, the growth rises from 21.9% to 78.5%.

Going from C=C[C@@H]1C[C@@H]2Cc3c(C)cc(C)cc3N1O2 to CCCCCCCCC(C)OC(=O)c1nn(C(C)=O)c2ccccc12 (stereo not drawn), the growth rises from 89.8% to 106%.

For C[n+]1c(/C=C/c2c(O)ccc3ccccc23)ccc2ccccc21, the growth was 6.81% (active).
In the case of CCN(CC)CCC(CNc1c2ccc(Cl)cc2nc2ccc(OC)cc12)c1ccccc1 (stereo not drawn), the growth is reported as -21.8% (active).
For C=C1CC2(OC1=O)C(=O)N(CCCN1C(=O)C3(CC(=C)C(=O)O3)c3ccccc31)c1ccccc12 (stereo not drawn), the growth was 5.21% (active).
For N#Cc1c(-c2ccccc2)cc(-c2ccccc2)n(CC(=O)NO)c1=O, the growth was 6.26% (active).
In the case of COc1cc(NC(N)=NCCC(C)(C)Oc2ccc(C(F)(F)F)cc2)ncc1C#N, the growth is reported as -43.7% (active).
With CCN(CC)CCC(CNc1ccnc2cc(Cl)ccc12)c1ccc(Cl)cc1 (stereo not drawn) the growth was -53.9% (active).
In the case of COc1cc(/C=N\NC(=O)CN2CCN(c3cc4c(cc3F)c(=O)c(C(=O)N/N=C/c3cc(OC)c(OC)c(OC)c3)cn4C3CC3)CC2)cc(OC)c1OC, the growth is reported as 5.07% (active).
